Tat transport: E. coli Tat export inhibitors, primary screen, MC4100, TorA-mCherry reporter, fluorescence, single point; inhibition, % at 10 µM; 340,000 tested, 0.036% active;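 active = mean replicate inhibition at least 50% and at least half of replicates individually reaching 50%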;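 also: exported cargo escapes ClpAP degradation while cytoplasmic cargo is degraded and loses fluorescence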
AddAB inh: growth inhibition of E. coli expressing H. pylori AddAB, primary screen, AddAB inhibitor project, absorbance | inhibition, % at 11.9 µM | 330,000 tested, 0.29% active | AID 435030, 2010; in the data active = inhibition above about 12%
E coli growth-1: E. coli V3065 growth inhibition, primary screen, counter-screen for AddAB inhibitor project, absorbance, OD600; inhibition, % at 11.9 µM; 18 h; 330,000 tested, 0.27% active;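 active = inhibition above the campaign's mean inhibition across all tested compounds plus 3 SD, cut at about 9.9% in these data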;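 also: uninfected addAB+ strain grown without phage in ampicillin broth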
E coli growth-2: E. coli growth inhibition, primary screen, OD600; 330,000 tested, 0.21% active; Escherichia coli growth, 23 h; hits give low values; OD600 absorbance (test concentration not listed);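 active = OD600 absorbance below the run mean of sample wells minus 3.6 SD, in any replicate, cut at about 0.56 in these data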
phage Ecoli inh: growth loss of phage-infected E. coli, primary screen, RecBCD inhibitor project, absorbance, with phage, HTS; inhibition, % at 11.9 µM; 360,000 tested, 0.26% active; in the data active = inhibition above about 11%
RecBCD conf: growth loss of phage-infected RecBCD+ E. coli, confirmation, RecBCD inhibitor project, absorbance, E. coli V66, T4 gene 2 phage; shares compounds with phage Ecoli inh; E. coli V66 + T4 2- phage, growth OD; inhibition, % at 11.9 µM; 890 tested, 45% active;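 active = mean inhibition over triplicates exceeding the hit threshold derived in the original primary screen, cut at about 11% in these data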
Ecoli viability: E. coli viability inhibition, counter-screen for RecBCD inhibitor project, absorbance, high throughput | shares compounds with phage Ecoli inh | absorbance (OD) growth | inhibition, % at 11.9 µM | 890 tested, 29% active; in the data active = inhibition above about 20%;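 also: E. coli strain V66 grown with compound alone and no phage infection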
AddAB phage OD: growth loss of phage-infected AddAB-carrying E. coli, confirmation, counter-screen for RecBCD inhibitor project, absorbance, E. coli V3065, T4 phage; E. coli expressing H. pylori AddAB + T4 phage, OD growth; gene 2 mutant T4, recBCD-deleted host; shares compounds with phage Ecoli inh; 890 tested, 45% active; inhibition, % at 11.9 µM;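 active = mean inhibition above the solvent-only control wells' mean plus 3 SD, cut at about 22% in these data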;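 also: higher means less bacterial growth from phage killing when AddAB is blocked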
Numbers stand for hits; - = inactive; . = no result shown. An excerpt weighted towards active compounds, which were near 0.51% of everything screened.

SMILES	Tat transport	AddAB inh	E coli growth-1	E coli growth-2	phage Ecoli inh	RecBCD conf	Ecoli viability	AddAB phage OD
COc1ccc2c(c1)CCC2=NOC(=O)c1cccc(C)c1	.	.	.	-	.	.	.	.
CCCCCCCCCC(=NO)c1ccccn1	.	.	.	-	.	.	.	.
FC(F)(F)c1cccc(NC(=S)NNC(=S)Nc2cccc(C(F)(F)F)c2)c1	.	-	-	.	.	.	.	.
OC(c1cccc(Cl)c1)c1ncc(-c2ccc3ccccc3c2)[nH]1 (centres undefined)	.	.	.	.	15.2	12.0	-	-
O=C1c2ccccc2C2=Nc3ccccc3SC(c3cccc(F)c3)C12 (centres undefined)	-	-	12.3	-	15.6	12.5	-	26.2
CCN(C(=O)C1CCN(c2nc(-c3ccc(OC)cc3)no2)CC1)c1ccccc1	-	-	-	-	-	.	.	.
Oc1c(C(Nc2cccc(C(F)(F)F)c2)c2cccnc2)ccc2cccnc12 (centres undefined)	-	-	-	-	12	-	-	-
CCCCCCCCN1C(CC(=O)OCC)c2ccc(C(F)(F)F)cc2S1(=O)=O (centres undefined)	.	.	.	-	.	.	.	.
Cc1nnc(NS(=O)(=O)c2ccc(F)cc2)s1	-	.	.	.	-	.	.	.
CC(=O)N1N=C(c2cccc(O)c2)CC1c1cccs1 (centres undefined)	-	.	.	-	11	-	-	-
CCN(CC)S(=O)(=O)c1cccc(C(=O)N/N=C/c2ccc(O)c(O)c2O)c1	-	13.6	-	.	13.6	-	-	-
O=C(NNC(=O)c1cc(Cl)ccc1O)c1ccc(NS(=O)(=O)c2cccs2)cc1	-	-	-	-	11.1	-	-	-
COc1ccc(C2CC(=O)C=C(c3cc(C)ccc3F)C2)cc1 (centres undefined)	.	.	.	-	.	.	.	.
Cc1ccnc2c1ccc1cccnc12	-	.	.	0.37	14	13	-	-
O=C(/C(=N/N=C/c1ccc(O)c(O)c1O)c1ccccc1)c1ccccc1	-	-	-	.	11.6	-	-	-
N#CCCN(C(=O)COC(=O)C1=NNC(=O)CC1)c1ccccc1	-	-	-	-	11	-	-	-
COc1ccc(-c2oc3ccccc3c(=O)c2OC(C)=O)cc1	-	-	12.0	-	11.3	-	-	-
Cc1ccc(S(=O)(=O)N2CCOCC2)cc1NN=C(C#N)c1nc2ccccc2[nH]1	.	.	.	-	.	.	.	.
Cc1onc(-c2ccccc2)c1C(=O)NN=Cc1cc(Cl)cc(Cl)c1O	.	.	.	.	11	-	-	-
CCn1cc(C(=O)NCC2CCCO2)c(=O)c2cc(F)c(N3CCN(C)CC3)cc21 (centres undefined)	-	-	-	-	-	.	.	.
S=C(NN=C(c1ccccc1)c1ccccn1)N(Cc1ccccn1)Cc1ccccn1	-	.	.	.	15.2	-	-	-
CC(O)COc1ccc(C(=NO)c2ccccc2)cc1 (centres undefined)	.	.	.	-	.	.	.	.
CC(NC(=O)Nc1nnc(C(F)(F)F)s1)(C(F)(F)F)C(F)(F)F	-	-	10.8	-	13.4	14.7	-	-
C=CCc1cccc(/C=N/NC(=O)CNc2cccc3ccccc23)c1O	-	-	-	.	-	.	.	.
N#C/C(=C\c1ccc(Sc2ccccc2)o1)c1nc2ccccc2[nH]1	-	-	-	-	-	.	.	.
SMILES	Tat transport	AddAB inh	E coli growth-1	E coli growth-2	phage Ecoli inh	RecBCD conf	Ecoli viability	AddAB phage OD
Cc1cc(C(=O)N(C2CCCCC2)C2CCCCC2)no1	-	-	-	-	12.1	-	-	-
Cc1noc(NS(=O)(=O)c2ccc(N/C=C\C(=O)c3ccncc3)cc2)c1C	-	-	-	-	-	.	.	.
CCCCC(=O)NC(c1cccc([N+](=O)[O-])c1)c1ccc2cccnc2c1O (centres undefined)	-	.	.	-	18.9	15.9	-	25.3
O=C(CSc1ccc(-c2ccccn2)nn1)c1ccc([N+](=O)[O-])cc1	-	-	-	-	11.6	-	-	-
Cc1nnc(NS(=O)(=O)c2ccc(N)cc2)s1	-	-	-	-	12.1	-	-	26.6
O=C(Nc1cccc(Cl)c1)Nc1nnc(-c2ccncc2)s1	-	-	-	-	13.5	-	-	-
CCN1CC2C3C(=O)N(C)C(=O)C3[C@](C)(C1=O)N2C(=O)c1ccc(C(F)(F)F)cc1 (some centres undefined)	.	.	.	-	.	.	.	.
COc1cccc(-c2cnc(C(O)c3ccc(F)cc3)[nH]2)c1 (centres undefined)	.	.	.	.	-	.	.	.
CCC1=C2CCC3C(=O)N(CC(=O)OC)C(=O)C3C2[C@@]2(C)C(=NCC(=O)OC)OC(=O)N2C1=O (some centres undefined)	.	.	.	-	.	.	.	.

High-throughput results: PubChem BioAssay, several laboratories
